# Measurements as given in ChEMBL document CHEMBL1157539, “Thousands of chemical starting points for antimalarial lead identification” (Nature, 2010).
# Values joined by “and” are separate entries in the source; they are usually repeats but may differ in a detail not shown here. Equal values may be shown once.
# Legend:
# Format in all cases: functional
# [1] = test system: Plasmodium falciparum; test: GSK_TCMDC: Inhibition of Plasmodium falciparum 3D7 in whole red blood cells, using parasite LDH activity as an index of growth. Test compounds present at 2uM
# [2] = test system: Plasmodium falciparum; test: GSK_TCMDC: Inhibition of Plasmodium falciparum Dd2 in whole red blood cells, using parasite LDH activity as an index of growth. Test compounds present at 2uM
# [3] = test system: HepG2; test: GSK_TCMDC: Percent inhibition of human HepG2 cell line. Test compounds present at 10uM.
SMILES,Inhibition [1],Inhibition [2],Inhibition [3]
Br.COC(=O)C(C)(C)c1ccc(CC(C)NCC(O)c2cccc(C(F)(F)F)c2)cc1 (configuration not stated),99%,98%,6%
CC(C)CCNC(=O)c1cc(C(=O)c2cc(F)ccc2O)cn(CCC(C)C)c1=O,100%,45%,14%
CC[C@H]1CN2CC[C@@H]1C[C@H]2[C@H](O)c1cc(-c2ccc(Cl)c(Cl)c2)nc2ccc(O)cc12,98%,99%,0%
CC[C@H]1CN2CC[C@H]1C[C@H]2[C@H](O)c1cc(-c2ccc(F)cc2C)nc2ccc(OC)cc12.Cl,99%,100%,0%
CC[C@H]1CN2CC[C@@H]1C[C@H]2[C@H](O)c1cc(-c2ccc(F)cc2)nc2ccc(O)cc12.Cl,99%,99%,25%
C/C=C1/CN2CC[C@H]1C[C@H]2[C@H](O)c1ccnc2ccc(OC)cc12,99%,45%,0%
COC(=O)/C=C/c1ccc(CC(C)NCC(O)c2cccc(Cl)c2)cc1 (configuration not stated),99%,73%,2%
CN(C)c1cccc(CN2CC=C(c3c[nH]c4ccc(Cl)cc34)CC2)c1,93%,87%,40%
Cc1cc(NC(=O)[C@H](CC(C)C)Nc2ccc(C#N)c3ccccc23)ccc1F.O=C(O)C(F)(F)F,95%,88%,35%
O=C(NC1CCC(CN2CCC(c3c[nH]c4ccccc34)CC2)CC1)c1cc(-c2ccc(F)cc2F)ccc1O (configuration not stated),100%,100%,30%
Cc1ccc(CC(C)NCC(O)c2cccc(C(F)(F)F)c2)c(C)c1.Cl (configuration not stated),99%,99%,3%
C=Cc1cc(OC)c2c(c1)c(=O)oc1c2cc(OC)c2c(O)ccc([C@H]3O[C@H]([C@H](C)O)[C@H](O)[C@H]3O)c21,95%,41%,33%
O=C(/C=C/c1ccc(Cl)c(Cl)c1)NCCCCCN1C2CCC1CC(c1c[nH]c3ccccc13)C2 (configuration not stated),98%,4%,54%
C[C@@H]1C[C@@H]([C@H](O)CC2CC(=O)NC(=O)C2)C(=O)[C@@H](C)C1 [CYCLOHEXIMIDE],96%,87%,46%
CC(=O)Nc1ccc(CN2CCC(N(C)c3ccc(NC(=O)c4cccc(C)c4)cc3)CC2)cc1.O=C(O)C(F)(F)F,91%,50%,0%
COc1ccc(CN2CCN(CCOC(c3ccccc3)c3ccc(Cl)cc3)CC2)c(O)c1 (configuration not stated),99%,98%,12%
COc1ccc(CC(C)NCC(O)c2cccc(Cl)c2)cc1C (configuration not stated),89%,78%,11%
CCN(CC)CCOC(=O)C(OC)(c1ccccc1)c1ccccc1,97%,6%,0%
COc1cc2nc(N(C)C3CCN(Cc4ccccc4)CC3)nc(N)c2cc1OC,99%,93%,19%
CN1CC=C(c2c[nH]c3ccc(OC(=O)c4ccccc4)cc23)C1,96%,97%,12%

SMILES,Inhibition [1],Inhibition [2],Inhibition [3]
O=C(/C=C/c1ccc(Cl)c(Cl)c1)Nc1cccc(CN2CCC(c3c[nH]c4ccc(O)cc34)CC2)c1,100%,90%,11%
CC[C@H]1CN2CC[C@H]1C[C@@H]2[C@@H](O)c1ccnc2ccc(OC)cc12.Cl,100%,95%,0%
COc1ccc(CN2CCN(CCOC(c3ccccc3)c3ccccc3)CC2)c(O)c1,96%,84%,19%
O=C(NC1CCC(CN2CCC(c3c[nH]c4ccccc34)CC2)CC1)c1cnn(-c2ccccc2)c1-c1ccccc1Cl (configuration not stated),95%,11%,66%
Cc1cc(-c2ncc[nH]2)ccc1-c1ccc(C(=O)N2CCc3cc4c(cc32)C2(CCN(C)CC2)CO4)cc1.Cl,100%,98%,32%
CC(C)CNCc1cccc(-c2ccc(CN(C(=O)Nc3ccccc3)C3CCN(Cc4ccccc4)CC3)cc2)c1.O=C(O)C(F)(F)F,100%,61%,41%
O=C(/C=C/c1c(Cl)cccc1Cl)NC1CCC(CN2C3CCC2CC(c2c[nH]c4ccccc24)C3)CC1 (configuration not stated),95%,18%,40%
COc1ccc(C[C@H]2NC[C@H](O)[C@H]2OC(C)=O)cc1 [ANISOMYCIN],100%,98%,39%
CC(=O)N(Cc1cccc(-c2cccc(CNCCc3ccccc3)c2)c1)C1CCN(Cc2ccccc2)CC1.O=C(O)C(F)(F)F,100%,57%,22%
CC(Cc1ccc(OCCCCOc2ccccc2)cc1)NCCCn1ccnc1 (configuration not stated),100%,100%,100%
COc1ccc(OC)c(C(O)CNC(C)C)c1.Cl (configuration not stated),96%,0%,3%
O=C1Nc2cccc3c2C1(CCCCCN1CC=C(c2c[nH]c4ccccc24)CC1)CCC3 (configuration not stated),94%,89%,2%
CN1C2CCC1c1cc(NC(=O)c3cc(-c4ccc(Cl)cc4)cs3)ccc12.O=C(O)C(F)(F)F (configuration not stated),90%,35%,62%
CC(C)/C(=C(/F)CN1C(=O)C(NC(=O)c2cc3ccccc3[nH]2)C(=O)N(c2ccccc2)c2ccccc21)c1ccccc1 (configuration not stated),98%,82%,7%
O=C(/C=C/c1ccc(Cl)c(Cl)c1)N1CCC(CN2CCC(c3c(-c4ccccc4)[nH]c4ccccc34)CC2)CC1,100%,99%,43%
COc1cc(C=CC(=O)N2CCC(CN3CCC(c4c[nH]c5ccccc45)CC3)CC2)cc(OC)c1,95%,8%,19%
N#Cc1ccc(N(CC(=O)NCCc2ccc(F)cc2)CC2CC2)c2ccccc12.O=C(O)C(F)(F)F,91%,23%,28%
CCN1CCC2(c3cccc(OC)c3)Cc3nc4ccccc4c(-c4ccccc4)c3CC2C1 (configuration not stated),99%,98%,0%
Cc1ccc2[nH]cc(C3CCN(CC4CCC(NC(=O)/C=C/c5ccc(Cl)c(Cl)c5)CC4)CC3)c2c1 (configuration not stated),100% and 94%,86% and 46%,37% and 29%
c1ccc(C(OCCC2CCN(Cc3cccc4cccnc34)CC2)c2ccccc2)cc1,99%,99%,9%

SMILES,Inhibition [1],Inhibition [2],Inhibition [3]
O=C(C=Cc1ccc(F)c(Br)c1)NC1CCC(CN2CCC(c3c[nH]c4ccccc34)CC2)CC1 (configuration not stated),100%,67% and 50%,28% and 39%
CS(=O)(=O)Nc1ccc2[nH]cc(C3CCN(CC4CCN(C(=O)/C=C/c5ccc(Cl)c(Cl)c5)CC4)CC3)c2c1,100%,92%,27%
CC(C)CNCc1cccc(-c2cccc(CN(C(=O)Nc3ccccc3)C3CCN(Cc4ccccc4)CC3)c2)c1.O=C(O)C(F)(F)F,100%,89%,31%
O=C(C=Cc1ccccc1Br)NC1CCC(CN2CCC(c3c[nH]c4ccccc34)CC2)CC1 (configuration not stated),100%,57% and 32%,36% and 43%
COc1cccc(CCNC(C)Cc2ccc(OCCCCOc3ccccc3)cc2)c1 (configuration not stated),97%,90%,100%
Cc1[nH]c2cc(Cl)ccc2c1C1=CCN(CCCCC2(C)C(=O)Nc3ccccc32)CC1 (configuration not stated),94%,90%,0%
CS(=O)(=O)Nc1ccc2[nH]cc(C3CCN(CC4CCC(NC(=O)/C=C/c5ccc(Cl)c(Cl)c5)CC4)CC3)c2c1 (configuration not stated),100%,86%,22%
CC(Cc1ccc(Oc2ccccc2)cc1)NCC(O)c1cccc(C(F)(F)F)c1 (configuration not stated),98%,99%,16%
CC[C@H]1CN2CC[C@H]1C[C@H]2[C@H](O)c1cc(N2CCCC(C(=O)N(CC)CC)C2)nc2ccc(OC)cc12 (some centres not stated),100%,99%,0%
Br.COc1ccc(C[C@@H](C)NC[C@H](O)c2cccc(Cl)c2)cc1F,88%,76%,2%
CC[C@H]1CN2CC[C@H]1C[C@H]2[C@H](O)c1cc(-c2ccccc2C)nc2ccc(OC)cc12.Cl,100%,98%,16%
O=C1c2ccccc2CCC1CCN1CC=C(c2c[nH]c3ccccc23)CC1 (configuration not stated),89%,83%,5%
Br.CC(Cc1ccc(CSC(C)C)cc1)NCC(O)c1cccc(Cl)c1 (configuration not stated),98%,98%,11%
CCOC(=O)c1c(C)n(C2CCCCCC2)c2cc(Br)c(O)cc12,87%,45%,0%
O=C(NC1CCC(CN2CCC(c3c[nH]c4ccccc34)CC2)CC1)[C@H]1Cc2ccccc2CN1 (some centres not stated),89%,35%,29%
CC[C@H]1CN2CC[C@H]1C[C@H]2[C@H](O)c1cc(-c2cccc(C)c2)nc2ccc(OC)cc12.Cl,100%,100%,15%
Br.CCCCCCCSc1ccc(CC(C)NCC(O)c2cccc(Cl)c2)cc1 (configuration not stated),100%,99%,94%
COc1ccc(C2CNCc3c2cc(OC)c(OC)c3Cl)cc1.Cl (configuration not stated),98%,3%,42%
O=C(/C=C/c1ccc(Cl)c(Cl)c1)N1CCC(CN2CCC(c3c[nH]c4cc5c(cc34)OCO5)CC2)CC1,100%,75%,41%
